Hits are enriched below; roughly 0.2% of the tested compounds scored in any of these assays.
Bcl-W Bim block: disrupts Bim peptide binding to human Bcl-W. bead-based flow cytometry. Q92843. 0.02% of 190,000 active. inhibition, % at 10 µM;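 also: 0% = bound tracer without compound and 100% = peptide blocker; higher means less fluorescent Bim peptide bound to Bcl-W beads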
Target sequence (Q92843 whole entry, looked up): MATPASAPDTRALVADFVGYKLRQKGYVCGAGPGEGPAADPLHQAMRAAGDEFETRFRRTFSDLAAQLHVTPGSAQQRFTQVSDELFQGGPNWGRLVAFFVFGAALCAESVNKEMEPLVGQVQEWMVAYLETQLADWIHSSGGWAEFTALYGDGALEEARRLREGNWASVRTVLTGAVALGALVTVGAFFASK
Bim-Bcl-B: human Bim-Bcl-B interaction inhibition. inhibition, % at 10 µM. 0.073% of 190,000 active. Q9HD36. bead-based flow cytometry, Bim peptide-Bcl-B binding;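 also: 0% = tracer peptide without compound and 100% = reference inhibitor peptide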
Pf gamet viab: P. falciparum stage V gametocyte viability inhibition. P. falciparum stage V gametocytes, ATP luminescence, 24 h. inhibition, % at 10.9 µM. 0.065% of 150,000 active. AID 743093;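 active = inhibition above the mean plus 3 SD of compounds within the control limits, set per campaign, cut at about 38% in these data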;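 also: 0% = DMSO wells and 100% = medium only without gametocytes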
Bfl-1 Bim block: human Bim-Bfl-1 interaction inhibition; 0.12% of 190,000 active; Bead-based flow cytometry, Bim-Bfl-1 binding inhibition; inhibition, % at 10 µM;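 also: 0% = wells without compound plus tracer and 100% = blocker peptide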
Target sequence (Q16548 whole entry, looked up): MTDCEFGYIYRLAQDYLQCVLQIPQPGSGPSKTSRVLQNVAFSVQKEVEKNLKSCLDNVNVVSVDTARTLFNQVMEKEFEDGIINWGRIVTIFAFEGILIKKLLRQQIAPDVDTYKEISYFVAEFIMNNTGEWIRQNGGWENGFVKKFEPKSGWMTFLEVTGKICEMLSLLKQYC
Bim-Bcl-2: disrupts Bim peptide binding to human Bcl-2. P10415. Bead-based flow cytometry, Bim peptide-Bcl-2 binding. inhibition, % at 10 µM. 0.06% of 190,000 active. AID 950; in the data active = inhibition above about 40%;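 also: 0% = no compound wells with probe peptide and 100% = reference peptide inhibitor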
Target sequence (P10415 whole entry, looked up): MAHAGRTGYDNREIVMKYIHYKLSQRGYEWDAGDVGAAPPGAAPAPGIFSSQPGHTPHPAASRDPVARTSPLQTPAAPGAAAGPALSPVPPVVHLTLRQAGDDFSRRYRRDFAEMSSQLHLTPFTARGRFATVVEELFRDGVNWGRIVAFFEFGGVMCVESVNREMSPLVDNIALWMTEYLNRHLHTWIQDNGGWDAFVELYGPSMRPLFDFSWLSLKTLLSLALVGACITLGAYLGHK
Bim-Bcl-XL: inhibitors of Bim-Bcl-XL interaction, human | 0.04% of 190,000 active | Q07817 | inhibition, % at 10 µM | AID 1007 | Bim peptide-Bcl-XL binding, bead flow cytometry, fluorescence
* = called active by the depositor; x = no result given. Rule as the data show it, unless noted: active = inhibition above about 40%.

SMILES | Bcl-W Bim block | Bim-Bcl-B | Pf gamet viab | Bfl-1 Bim block | Bim-Bcl-2 | Bim-Bcl-XL
C[C@@H](NC(=O)c1[nH]cnc1C(=O)Nc1cccc(Cl)c1)c1ccccc1 | x | x | -2.7 | x | x | x
C=CCn1c(SCC(=O)c2ccc(O)c(O)c2)nnc1-c1cccc(OC)c1 | x | x | -4.5 | x | x | x
CC1=N/C(=C\c2ccc([N+](=O)[O-])cc2)C(=O)N1c1ccc(C)c(Cl)c1 | x | x | -9.9 | x | x | x
CCN(CC)c1ccc(CN2CCCCCC2)cc1 | -1.0 | -2.0 | x | -1.0 | 0.0 | 0.0
O=C1N=C(N2CCOCC2)S/C1=C/c1ccc(-c2ccc(F)cc2)o1 | 2.0 | -2.0 | -0.3 | 7.0 | 3.0 | 0.0
O=C(c1ccc(COc2ccccc2Br)o1)N1N=C(C(F)F)CC1(O)C(F)F (stereo not given) | -1.0 | -3.0 | 48.8* | 0.0 | -5.0 | -4.0
c1cn(CCCNC2CCCCCCC2)cn1 | x | x | -9.8 | x | x | x
CCC(C)Sc1nc2c(c(=O)[nH]c(=O)n2C)n1CCc1ccccc1 (stereo not given) | 1.0 | -3.0 | 3.3 | -7.0 | -1.0 | -2.0
CC(C)CC(=O)OCc1cn(-c2ccccc2)nn1 | 1.0 | 80.0* | x | 58.0* | 83.0* | 10.0
O=C(O)CC1S/C(=N/N=C/C=C/c2ccccc2)NC1=O (stereo not given) | -3.0 | -6.0 | x | -6.0 | -5.0 | -10.0
CCN(CC)c1ccc2c(c1)CCCN2 | 49.0* | 28.0 | x | 62.0* | 41.0* | 15.0
O=C1Cc2ccccc2C(=O)N1OCc1ccc(Cl)cc1 | 0.0 | -2.0 | 40.7* | -5.0 | 0.0 | -4.0
CCCn1c(=S)[nH]c2cc(C(=O)N3CCc4ccccc4C3)ccc2c1=O | -4.0 | -15.0 | 47.3* | -7.0 | -4.0 | -8.0
COc1ccc(OCC(=O)Nc2cccc3ncccc23)cc1 | 2.0 | 5.0 | -8.2 | 0.0 | 4.0 | 2.0
CCCn1c(C)cc(-c2csc(N)n2)c1C | 25.0 | 46.0* | x | 30.0 | 27.0 | 15.0
CC(C(=O)Nc1ccccc1C(=O)O)n1c(C(F)(F)F)nc2ccccc21 (stereo not given) | -1.0 | -2.0 | -31.1 | -6.0 | -6.0 | -5.0
O=C(Cn1c(C(F)(F)F)nc2ccccc21)Nc1ccccc1C(=O)O | 0.0 | -3.0 | 39.4* | -4.0 | -3.0 | 0.0
Nc1ccc(Sc2ccccc2Cl)nc1 | x | x | 15.3 | x | x | x
CCC(ONc1ccccc1C(F)(F)F)(C(=O)NN(C)C)c1ccccc1 (stereo not given) | x | x | -11.2 | x | x | x
CCC(C)Sc1nc2c(c(=O)[nH]c(=O)n2C)n1CC(O)COc1ccccc1C (stereo not given) | -13.0 | -86.0 | 39.1* | 17.0 | 6.0 | -12.0
CCOc1ccc(NC(=O)C(CC(=O)O)Cc2ccc(C)cc2)cc1 (stereo not given) | x | x | 7.6 | x | x | x
COc1ccccc1-c1cc2nc(C)c(CCC(=O)NCc3ccc(F)cc3)c(C)n2n1 | x | x | -12.2 | x | x | x
CCN(CC)S(=O)(=O)c1ccc(Cl)c(NC(=O)COC(=O)c2cccn2C)c1 | -2.0 | -3.0 | 42.1* | -5.0 | -3.0 | -2.0
CCCCCCc1ccc(N2C[C@H](Cc3ccccc3)[C@@H](CC(=O)Nc3ccccc3)C2=O)cc1 | x | x | -8.3 | x | x | x
CC(C)=C1C(=O)NN(c2ccc(C)c(Cl)c2)C1=O | 48.0* | 56.0* | -0.6 | 43.0* | 36.0 | 50.0*
SMILES | Bcl-W Bim block | Bim-Bcl-B | Pf gamet viab | Bfl-1 Bim block | Bim-Bcl-2 | Bim-Bcl-XL
COc1cc(/C=N/Nc2nn3cnnc3c3ccccc23)ccc1O | 27.0 | 27.0 | x | 3.0 | 8.0 | 42.0*
COc1cc(OC)cc(-c2cc3nc(C)c(CCC(=O)NCc4ccccc4)c(C)n3n2)c1 | x | x | 38.6* | x | x | x
O=C(CCl)Nc1cccc2ncccc12 | 25.0 | 57.0* | 2.9 | 21.0 | 25.0 | 34.0
O=C(NCC1CCCCC1)c1ccccc1[N+](=O)[O-] | x | x | -5.1 | x | x | x
CCCCCNC(=O)C(=O)C1C(=O)Nc2ccccc21 (stereo not given) | x | x | 0.5 | x | x | x
O=C(O)CC1S/C(=N/N=C/C=C/c2ccccc2[N+](=O)[O-])NC1=O (stereo not given) | 34.0 | 28.0 | -7.7 | 46.0* | 34.0 | 50.0*
CN(Cc1ccccc1)C(=O)c1[nH]cnc1C(=O)N[C@@H](CCCCNC(=O)OC(C)(C)C)C(=O)OC(C)(C)C | 0.0 | 73.0* | x | 45.0* | 83.0* | 6.0
Cc1nnc(NC(=O)c2ccc(S(=O)(=O)N3CCc4ccccc4C3)cc2)o1 | -4.0 | -8.0 | 49.4* | -4.0 | -5.0 | -2.0
COC(=O)c1cc(NC(=O)Nc2cccc(Cl)c2)ccc1Cl | -2.0 | -3.0 | x | -1.0 | -2.0 | 0.0
CC(C)=C1C(=O)NN(c2cccc(Cl)c2)C1=O | -2.0 | 0.0 | -11.8 | 4.0 | 2.0 | -9.0
COC(=O)c1cc(NC(=O)c2ccc(-c3ccccc3)cc2)ccc1Cl | -8.0 | -4.0 | 41.4* | -6.0 | -2.0 | -8.0
Cc1ccc(-c2ccc(/C=C3\SC(N4CCOCC4)=NC3=O)o2)cc1 | 17.0 | 2.0 | -6.5 | 41.0* | 17.0 | 11.0
Cc1ccc(-c2c3c([nH]c(=S)c2C#N)CCCC3)o1 | 20.0 | -5.0 | -17.1 | 41.0* | 11.0 | 5.0
COC(=O)C(OC(=O)c1ccccc1)C(C)Br (stereo not given) | x | x | 1.6 | x | x | x
CN(C)CCNC(=O)C(=O)C1C(=O)Nc2ccccc21 (stereo not given) | -6.0 | 70.0* | 19.6 | 52.0* | 78.0* | 0.0
COc1ccc2nc(NC(=O)c3cccc(-c4cc5ccccc5oc4=O)c3)sc2c1 | -8.0 | -10.0 | 49.0* | -1.0 | -6.0 | -5.0
Cc1nc2ccccc2n1CC(=O)c1ccc(O)c(O)c1 | x | x | -15.3 | x | x | x
O=C1NC(=S)S/C1=C/c1ccc(N2CCOCC2)o1 | 36.0 | 11.0 | x | 53.0* | 34.0 | 18.0
Clc1ccc(OCCCCCN2CCOCC2)cc1 | x | x | 4.6 | x | x | x
Cc1ccccc1-c1cc(C(=O)NCc2ccco2)n(CC2CC(c3cccnc3)=NO2)n1 (stereo not given) | x | x | -13.8 | x | x | x
Clc1ccc2c(N/N=C/c3ccccc3Br)ccnc2c1 | 16.0 | 33.0 | -1.9 | 43.0* | 28.0 | -4.0
COCCn1c(N)c(C(=O)Nc2sc3c(c2C(=O)OC)CCCC3)c2nc3ccccc3nc21 | 27.0 | 25.0 | x | 7.0 | 17.0 | 41.0*
CCN(CC)S(=O)(=O)c1ccc(Cl)c(NC(=O)COC(=O)c2ccc(O)cc2)c1 | -1.0 | -5.0 | -3.1 | 0.0 | -3.0 | -2.0
NC(=O)NC(=O)COC(=O)/C=C/c1cccs1 | x | x | 14.9 | x | x | x
COCCn1c(N)c(C(=O)NCC2CCCO2)c2nc3ccccc3nc21 (stereo not given) | -2.0 | 2.0 | x | -1.0 | -1.0 | 0.0
Cc1ccc(N=C2NC(=O)/C(=C/C=C/c3ccco3)S2)cc1 | 15.0 | 0.0 | x | 52.0* | 20.0 | 4.0
CC(Sc1ccccc1)C(=O)N/N=C/c1ccccc1 (stereo not given) | x | x | -1.7 | x | x | x
Clc1ccc2c(N/N=C/c3cccc(Br)c3)ccnc2c1 | 13.0 | 29.0 | -11.4 | 33.0 | 37.0 | 0.0
Cc1ccc(/C=C/C2=Cc3c(sc(NC(=O)CSc4n[nH]c(N)n4)c3C#N)C(C)(C)C2)o1 | 26.0 | 7.0 | x | 47.0* | 19.0 | 16.0
C[C@H](CO)N1C[C@H](C)[C@@H](CN(C)S(=O)(=O)c2ccccc2)Oc2c(NC(=O)NC3CCCCC3)cccc2C1=O | x | x | -8.6 | x | x | x

Bioassay records as filed in PubChem.
